# From PubChem BioAssay (NCI)
# This is part of a sample that, as a whole, favours compounds with a hit. Of some 83,000 tested, about 20% had one in any assay.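 How to read the values: 0–100, growth inhibition (40 = 60% inhibited); 0, no net growth; -100 to 0, cell death (-40 = 40% of starting cells died; -100 = all dead).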 The source made the active and inactive calls. The calls were made as follows: active = growth percent below 10; inactive = the rest.
# System: SK-MEL-28 melanoma
# Experiment: NCI-60 one-dose screen, 48 h (100 = growth as untreated, 0 = no growth, -100 = all killed)
# Conditions: 10 µM unless noted
row,Compound,growth
1,Cc1ccc(-c2nn(-c3ccccc3)cc2C=C2C(=O)ON=C2C(C)C)cc1,88.7% (inactive)
2,CC(C)n1cnc2c(=S)nc[nH]c21,131% (inactive)
3,CN1C(=O)/C(=C/c2ccc(C(=O)Nc3ncc(Cc4ccc(Cl)cc4)s3)cc2)SC1=S,60.2% (inactive)
4,O=C(Nc1ccc(NC(=O)c2cc(=O)[nH]c3ccccc23)cc1)Nc1cccc(C(F)(F)F)c1,63.6% (inactive)
5,O=C(NCCCCNC(=O)OCc1ccc2c(Cl)cc(Cl)c(O)c2n1)OCc1ccc2c(Cl)cc(Cl)c(O)c2n1,50.6% (inactive)
6,CCC(C)N(c1ccc(Cl)cc1)c1nc(-c2ccc(Br)cc2)cs1 (stereo unspecified),111% (inactive)
7,COc1cc(-n2cc(-c3cc(O)c(C/C=C(\C)CCC=C(C)C)c(O)c3)nn2)cc2c1O[C@]1(C)CC[C@@H](O)C(C)(C)[C@H]1C2,35.7% (inactive)
8,C=CCn1c(SCC(=O)Nc2ccc(C(=O)/C=C/c3ccc(Cl)cc3)cc2)nnc1-c1cc(-c2ccc(S(N)(=O)=O)cc2)nc2ccccc12,92.1% (inactive)
9,Clc1ccc2c(c1)N(c1ncnc3ccc(-c4cnc5[nH]ncc5c4)cc13)CC2,44.1% (inactive)
10,O=C(Nc1ccc(-c2nc(N3CCOCC3)c3cccn3n2)cc1)Nc1cccnc1,-17.3% (active)
11,CCc1ccc(Oc2cn[nH]c2-c2ccc(OCCc3ccc(F)cc3)cc2O)cc1,87.3% (inactive)
12,C#Cc1cccc(Nc2ncnc3ccc(-c4cnc(N)nc4)cc23)c1,38.1% (inactive)
13,Oc1c(Cl)cc(Cl)c2ccc(Cn3cc(-c4cc(C(F)(F)F)cc(C(F)(F)F)c4)nn3)nc12,46% (inactive)
14,COc1cc(N2C(=O)[C@H](O)C2c2ccc(SC)cc2)cc(OC)c1OC (stereo partly specified),67.1% (inactive)
15,OCCCC1CCN(C(Cc2ccccc2)c2ccccc2)CC1 (stereo unspecified),64.8% (inactive)
16,CNC(=O)c1c(NC(=O)c2ccc(C(F)(F)F)cc2)sc2c1CCC(=O)C2,4.24% (active)
17,CC/C(=C(/c1ccc(Cl)cc1)c1ccc(OCCN2CCCC2)cc1)c1ccc(OC)cc1,85% (inactive)
18,O=C1Nc2ccccc2/C1=C\c1nc(-c2ccccc2F)n2ccccc12,69.3% (inactive)
19,Cc1cc(=O)[nH]c2c(C#N)cnn12,105% (inactive)
20,COc1ccc(C/C(C)=C(/c2ccc(OCCN3CCCCC3)cc2)c2ccc(OC(=O)NCc3ccccc3)cc2)cc1,-85.8% (active)
21,COc1ccc(CC(C#N)c2cc3ccccc3[nH]2)cc1 (stereo unspecified),95% (inactive)
22,N#CC1CCc2c(c(-c3cn[nH]c3C(F)(F)F)nc3c(F)cc4[nH]ncc4c23)C1 (stereo unspecified),24.9% (inactive)
23,Cn1ccnc1C(=O)C(=O)Nc1ccc(CC(=O)Nc2ccccc2)cc1,107% (inactive)
24,Cc1ccc(/C=N/Nc2nc(Nc3ccccc3)nc(-n3nc(C)cc3C)n2)cc1,68.6% (inactive)
25,Cc1nc2ncnc(Cl)c2[nH]1,115% (inactive)
26,COc1ccc2[nH]cc(-c3nc(-c4c[nH]c5ccncc45)cs3)c2c1,-88.5% (active)
